From PubChem BioAssay (NCI) come the findings set out here.

Several values for one entry are separate records, joined by “and”; a condition that tells them apart may be missing. Identical values can stand only once. The panel holds about 83,000 compounds, 20% with a hit somewhere; the sample as a whole holds those more often.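 Percent growth is the endpoint: 0 to 100 indicates growth inhibition (40 means 60% inhibition), 0 means no net growth, and negative values indicate cell death.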 A number with no mark means an inactive call. Activity calls are given as the source filed them. The calls were made as follows: active = growth percent below 10; inactive = the rest. Where a SMILES comes first, the peptide text is derived from it. The star is where a group is joined. Trt = c1ccc(C(c2ccccc2)(c2ccccc2)*)cc1; Cbz = O=C(OCc1ccccc1)*

One experiment concerns HCT-116 colon. Kind of experiment: NCI-60 one-dose screen, 48 h (100 = growth as untreated, 0 = no growth, -100 = all killed). The note with it: 10 µM unless noted.
Take `COc1cc(/C=C/C(C)=O)ccc1O`: the growth is 104% and 103%. The same measure, in the same setting: as for `CC(C)(C)CC(C)(C)c1ccc(OCCSC(=N)N)cc1`, the figure is -12.2% (active); as for `COc1ccc(N=N/N=c2\sc3cc(OC)ccc3n2C)cc1`, 95.8%; as for `O=C(Oc1cccc2cccnc12)c1ccccc1`, 32.8% and 102%. Same read-out and setting: for `S=C(NCCNC(=S)[S][Sn]([c]1ccccc1)([c]1ccccc1)[c]1ccccc1)[S][Sn]([c]1ccccc1)([c]1ccccc1)[c]1ccccc1` the value was -82.8% (active). Still for that read-out and setting: as for `C[N+](C)=c1ccc2nc3c(cc(NCCCNc4cc5oc6cc(=[N+](C)C)ccc-6nc5c5ccccc45)c4ccccc43)oc-2c1`, the figure is -36.9% (active); as for `C[n+]1c(/C=C/c2ccc([N+](=O)[O-])cc2)ccc2ccccc21`, 102%. With `CCC(CCCN(CC)CCc1ccccc1)OC(=O)c1cc(OC)c(OC)c(OC)c1` (centres undefined), the growth was 75.3%. On the same count and under the same terms, for `O=C(/C=C\c1ccccc1)N1c2ccccc2CC1c1c[nH]c2ccccc12` (centres undefined) the value was 23.1%. Same read-out and setting: as for `OC(CNc1ccnc2cc(Cl)ccc12)CNc1ccnc2cc(Cl)ccc12`, the figure is 5.7% (active); as for `COC(=O)c1nc(=S)[nH]c(C(=O)OC)c1C(=O)c1ccccn1`, 17.9%; as for `Cc1ccc(N=C=C(c2ccccc2)c2ccccc2)cc1`, 15.9%. Same read-out and setting: as for `NC(=S)N/N=C/c1ccc(Cl)s1`, the figure is 93.4%. With `O=[N+]([O-])c1ccc2c(N=Nc3ccc4ccccc4c3O)c(O)cc(S(=O)(=O)O)c2c1`, the growth was 93.3%. Still for that read-out and setting: for `CC(=Nc1ccc(N(C)C)cc1)c1ccccc1` the value was 50%; for `O=[N+]([O-])c1ccc(N=Nc2ccc(O)cc2O)cc1`, 17.5%.

`CCC(CC)COC(=O)c1ccc(O)c(O)c1`: the growth was 72.6%. The same measure, in the same setting: as for `CCC(c1cccc(O)c1)C(CC)c1cccc(O)c1` (centres undefined), the figure is 34.4%; as for `COC(=O)C(CSC(c1ccccc1)(c1ccccc1)c1ccccc1)NC(=O)C(CC(N)=O)NC(=O)OCc1ccccc1` (stereo not drawn) (Cbz-Asn-Cys(Trt)-OMe; configuration not given here), 12.7%; as for `CCC(=O)Sc1ccccc1C(=O)Nc1ccc(Cl)cc1`, 25.8%. On the same count and under the same terms, as for `Nc1ncnc2c1ncn2C1OC(CO)C(O)C1O` (centres undefined), the figure is 108% and 65% and 90%. Still for that read-out and setting: for `Cc1ccc2c(ccc3c[n+]4c5ccccc5ccc4n32)c1` the value was 7.17% (active). For `O=C(Nc1ccc(F)cc1)ON=C1CCCCC1`, the growth was 99.2% [100 µM]. On the same count and under the same terms, as for `CC1=CC(O)C2CC1C2(C)C` (centres undefined), the figure is 103%.

Turning to `O=C(CC1(O)C(=O)Nc2c(Cl)ccc(Cl)c21)c1ccc(Cl)cc1Cl` (centres undefined), the growth is 89.9%. The same measure, in the same setting: as for `O=C1N[C@H]2[C@H](CS[C@H]2CCCCC(=O)N(CCP(c2ccccc2)c2ccccc2)CCP(c2ccccc2)c2ccccc2)N1`, the figure is 35.5%. The same measure, in the same setting: as for `C=C(Cl)C(=NC(C)(C)C)Nc1ccccc1C`, the figure is 66.5%. On the same count and under the same terms, for `Cc1ccnc(NC(c2ccccc2)c2ccc3cccnc3c2O)c1` (centres undefined) the value was 31.8%; for `Cc1cc2nc(CS)[nH]c2cc1C`, 58.1%; for `O=C(O)C1C2CC3C(OC(=O)C31)C2Br` (centres undefined), 94.1% and 101%. In the case of `Cc1ccnc2c1ccc1c(C)ccnc12`, the growth was 13.7%. Same read-out and setting: for `COc1ccccc1/C=C\C(=O)c1ccccc1` the value was 22%.

For a further experiment, the system named is HCC-2998 colon. Described as above. The settings on record: 10 µM unless noted.
Take `COc1cc(/C=C/C(C)=O)ccc1O`: the growth was 102% and 104%.

Regarding `COc1ccc(N=N/N=c2\sc3cc(OC)ccc3n2C)cc1`, the growth was 102%. Still for that read-out and setting: as for `O=C(Oc1cccc2cccnc12)c1ccccc1`, the figure is 108% and 104%; as for `C[N+](C)=c1ccc2nc3c(cc(NCCCNc4cc5oc6cc(=[N+](C)C)ccc-6nc5c5ccccc45)c4ccccc43)oc-2c1`, 23.7%; as for `C[n+]1c(/C=C/c2ccc([N+](=O)[O-])cc2)ccc2ccccc21`, 100%. Still for that read-out and setting: as for `COC(=O)c1nc(=S)[nH]c(C(=O)OC)c1C(=O)c1ccccn1`, the figure is 45.3%; as for `Cc1ccc(N=C=C(c2ccccc2)c2ccccc2)cc1`, 101%; as for `O=[N+]([O-])c1ccc2c(N=Nc3ccc4ccccc4c3O)c(O)cc(S(=O)(=O)O)c2c1`, 94.4%. Regarding `CC(=Nc1ccc(N(C)C)cc1)c1ccccc1`, the growth is 58.2%.

Consider `O=[N+]([O-])c1ccc(N=Nc2ccc(O)cc2O)cc1`, for which the growth was 31.6%.

Turning to `CCC(c1cccc(O)c1)C(CC)c1cccc(O)c1` (centres undefined), the growth was 67%. On the same count and under the same terms, as for `COC(=O)C(CSC(c1ccccc1)(c1ccccc1)c1ccccc1)NC(=O)C(CC(N)=O)NC(=O)OCc1ccccc1` (stereo not drawn) (Cbz-Asn-Cys(Trt)-OMe; configuration not given here), the figure is -18.7% (active); as for `O=C(Nc1ccc(F)cc1)ON=C1CCCCC1`, 106% [100 µM]. The same measure, in the same setting: for `O=C(CC1(O)C(=O)Nc2c(Cl)ccc(Cl)c21)c1ccc(Cl)cc1Cl` (centres undefined) the value was 110%; for `Cc1ccnc(NC(c2ccccc2)c2ccc3cccnc3c2O)c1` (centres undefined), 27.3%; for `Cc1cc2nc(CS)[nH]c2cc1C`, 102%. With `O=C(O)C1C2CC3C(OC(=O)C31)C2Br` (centres undefined), the growth was 88.8% and 96.8%.
